Measured values reported in PubChem BioAssay (NCATS).
Records with an inconclusive call do not appear. Values without a mark were called inactive. The source made the active and inactive calls. Unless noted, calls come from the whole dose curve; as a rule, active = well fitted curve in the direction sought with a large enough effect; inconclusive = small, poorly fitted or top-dose-only effect, or another doubt; inactive = no such curve, though single readings can be large; an effect the other way counts as inactive or inconclusive. Where a SMILES comes first, the peptide text is derived from it. [ ]: non-standard residue; d: D form. The star is where a group is joined. Dolaproine = CO[C@@H]([C@@H]1CCCN1)[C@@H](C)C(=O)O; Dil = CC[C@H](C)[C@H](NC)[C@@H](CC(=O)O)OC; Doe = c1ccc(C[C@H](N*)c2nccs2)cc1; Aib = CC(C)(N)C(=O)O

Columns and labels:
[1] = Primary qHTS for inhibitors of nuclear receptor binding SET domain protein 2 (NSD2) in an isogenic RCH-ACV NSD2 p.E1099K mutant (9B) (AID 1645876); note: nearly all actives have a fitted effect of over 70% in size; note: potency is the fitted concentration of half-maximal effect
[2] = Primary qHTS for inhibitors of nuclear receptor binding SET domain protein 2 (NSD2) in an RCH-ACV wild type WT cells (2C) (AID 1645877); note: nearly all actives have a fitted effect of over 70% in size; note: potency is the fitted concentration of half-maximal effect
CRL-7250 [3] = assay: Cytotoxic Profiling of Annotated Libraries Using Quantitative High-Throughput Screening (AID 1296008); settings: Five cell lines viability, CellTiter-Glo ATP luminescence, 48-72 h; max response: active compounds read low; note: nearly all actives have a fitted effect of over 60% in size; note: potency is the fitted concentration of half-maximal effect; for max response: % is set by controls: 0 for no effect and ±100 for the full control effect
Procedure, shortened: (§1)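 Compounds were pin-transferred onto cells and incubated 48 or 72 hr at 37 degree Celsius, 95% humidity. CellTiter-Glo was added, plates sat 10 min at room temperature, then ATP-coupled luminescence was imaged as the viability read-out.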

HACAT = assay: qHTS assay to identify novel small-molecules to repurpose for Merkel cell carcinoma treatment (AID 1296009); settings: MCC and control cell lines, CellTiter-Glo viability, 72 h; at 44.8 µM (top of the series) unless noted; note: nearly all actives have a fitted effect of over 60% in size
Procedure, shortened: (§2)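 Luminescence from CellTiter-Glo, read 10 min after addition at room temperature, reported viability following a 72 hr, 37 degree celsius treatment with NPC or MIPE compounds in titration; values normalized to plate controls.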

CAOV3 = assay: Primary qHTS to identify gynecologic anti-cancer compounds using libraries of approved drugs and bioactive compounds (AID 1345084); settings: Gynecologic cancer cell panel viability, ATPlite luminescence, 48 h; series mostly up to 57.5 µM; note: nearly all actives have a fitted effect of over 55% in size; note: potency is the fitted concentration of half-maximal effect
Procedure, shortened: (§3)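 48 h compound exposure at 37 C, 5% CO2; five-point qHTS. ATPlite luminescence readout of cell ATP.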

HeLa = assay: as above; settings: Gynecologic cancer cell panel viability, ATPlite luminescence, 48 h; series mostly up to 57.5 µM
Procedure, shortened: as §3

[4] = P-glycoprotein substrates identified in KB-8-5-11 adenocarcinoma cell line, qHTS therapeutic library screen (AID 1346987); note: nearly all actives have a fitted effect of over 65% in size; note: potency is the fitted concentration of half-maximal effect
Procedure, shortened: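 In this qHTS, P-gp-rich KB-8-5-11 cells received library compounds across a concentration range. Viability was quantified by luminescence after 72 h at 37 degree C.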

CRL-7250 [5] = assay: qHTS assay to identify novel small-molecules to repurpose for Merkel cell carcinoma treatment (AID 1296009); settings: MCC and control cell lines, CellTiter-Glo viability, 72 h; series mostly up to 92 µM; note: nearly all actives have a fitted effect of over 60% in size
Procedure, shortened: as §2

SKOV3 = assay: Primary qHTS to identify gynecologic anti-cancer compounds using libraries of approved drugs and bioactive compounds (AID 1345084); settings: Gynecologic cancer cell panel viability, ATPlite luminescence, 48 h; series mostly up to 57.5 µM; note: nearly all actives have a fitted effect of over 55% in size; note: potency is the fitted concentration of half-maximal effect
Procedure, shortened: as §3

[6] = molecular target: Cytochrome P450 2D6 (Homo sapiens) (UniProt P10635); assay: Cytochrome P450 family 2 subfamily D member 6 (CYP2D6) small molecule antagonists: luciferase biochemical (cell-free) qHTS assay (AID 1645840; active = well fitted curve in the direction sought with a large enough effect in the repeat runs; an effect the other way counts as inactive or inconclusive; note: potency is the fitted concentration of half-maximal effect; nearly all actives have a fitted effect of over 55% in size)
Procedure, shortened: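 P450-Glo CYP2D6 system: proluciferin substrate converted by enzyme to luciferin, read by luminescence proportional to activity. Enzyme-substrate mix with compound 10 min at room temperature, then NADPH regeneration 1 h before detection reagent.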

[7] = molecular target: Cytochrome P450 2C9 (Homo sapiens) (UniProt P11712); assay: Cytochrome P450 family 2 subfamily C member 9 (CYP2C9) small molecule antagonists: luciferase biochemical (cell-free) qHTS assay (AID 1645842; active = well fitted curve in the direction sought with a large enough effect in the repeat runs; an effect the other way counts as inactive or inconclusive; note: potency is the fitted concentration of half-maximal effect; nearly all actives have a fitted effect of over 55% in size)
Procedure, shortened: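 P450-Glo CYP2C9 system: proluciferin substrate with enzyme in mix containing 0.4% BSA, 10 min at room temperature, then NADPH regeneration solution added and incubated 1 h at 37C. Detection reagent stopped reaction; luminescence read after 20 min as RLU.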

NIH3T3 = assay: qHTS assay to identify novel small-molecules to repurpose for Merkel cell carcinoma treatment (AID 1296009); settings: MCC and control cell lines, CellTiter-Glo viability, 72 h; at 44.8 µM (top of the series) unless noted; note: nearly all actives have a fitted effect of over 60% in size
Procedure, shortened: as §2

HEK293 = assay: Cytotoxic Profiling of Annotated Libraries Using Quantitative High-Throughput Screening (AID 1296008); settings: Five cell lines viability, CellTiter-Glo ATP luminescence, 48-72 h; max response: active compounds read low; note: nearly all actives have a fitted effect of over 60% in size; note: potency is the fitted concentration of half-maximal effect; for max response: % is set by controls: 0 for no effect and ±100 for the full control effect
Procedure, shortened: as §1

KB-3-1 = assay: as above; settings: Five cell lines viability, CellTiter-Glo ATP luminescence, 48-72 h; max response: active compounds read low
Procedure, shortened: as §1

Chain of Cytochrome P450 2D6 (Homo sapiens) (P10635 whole entry, looked up): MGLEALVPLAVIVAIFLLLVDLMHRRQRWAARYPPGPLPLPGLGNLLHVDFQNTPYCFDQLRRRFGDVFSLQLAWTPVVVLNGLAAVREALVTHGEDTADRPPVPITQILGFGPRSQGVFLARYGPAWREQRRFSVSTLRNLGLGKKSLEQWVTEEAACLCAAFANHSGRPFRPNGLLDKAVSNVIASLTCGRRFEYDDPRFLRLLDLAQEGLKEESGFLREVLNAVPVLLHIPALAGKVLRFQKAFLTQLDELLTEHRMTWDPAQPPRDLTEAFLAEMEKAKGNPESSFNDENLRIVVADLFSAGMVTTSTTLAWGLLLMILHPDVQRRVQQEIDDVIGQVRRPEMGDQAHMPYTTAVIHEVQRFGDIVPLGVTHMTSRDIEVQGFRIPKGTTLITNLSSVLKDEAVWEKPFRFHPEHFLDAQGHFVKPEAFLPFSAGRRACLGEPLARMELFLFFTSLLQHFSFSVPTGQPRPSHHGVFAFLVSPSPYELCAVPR
Chain of Cytochrome P450 2C9 (Homo sapiens) (P11712 whole entry, looked up): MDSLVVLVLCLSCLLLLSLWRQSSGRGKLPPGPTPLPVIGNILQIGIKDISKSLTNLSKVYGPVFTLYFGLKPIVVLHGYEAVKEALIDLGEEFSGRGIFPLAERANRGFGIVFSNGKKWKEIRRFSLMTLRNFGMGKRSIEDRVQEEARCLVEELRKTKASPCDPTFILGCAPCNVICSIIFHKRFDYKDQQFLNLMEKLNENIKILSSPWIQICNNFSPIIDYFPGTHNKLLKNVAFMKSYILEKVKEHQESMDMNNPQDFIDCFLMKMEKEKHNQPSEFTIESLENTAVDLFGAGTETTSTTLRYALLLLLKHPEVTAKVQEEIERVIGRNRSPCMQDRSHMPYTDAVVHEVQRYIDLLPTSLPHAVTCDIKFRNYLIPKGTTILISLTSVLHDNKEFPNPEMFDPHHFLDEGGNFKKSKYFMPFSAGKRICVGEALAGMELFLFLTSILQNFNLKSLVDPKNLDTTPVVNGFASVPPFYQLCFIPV

Which Potency [1] does the source give for C=C1C(=O)OC2/C=C(\COO)CC/C=C(\COC(C)=O)CC(OC(=O)C(C)CC)C12 (stereo not given) here?
Its Potency is 6.32 µM (active).

And the Potency [2]?
Its Potency is 3.55 µM (active).

What about the Potency (CRL-7250 [3]) of the same molecule?
Its Potency is 7.96 µM (active).

What about the outcome (HACAT) of the same molecule?
Its outcome is “inactive [at 17.4 µM]”.

And the Potency (CAOV3)?
Its Potency is “inactive”.

And the Potency (HeLa)?
Its Potency is “inactive”.

What does the source list for O=C(NCCN1CCC2(CC1)C(=O)NCN2c1cccc(F)c1)c1ccc(F)c(F)c1?
Potency [4]: 16.4 µM (active); Potency [1]: 23 µM (active); Potency [2]: 14.5 µM (active); outcome (CRL-7250 [3]): inactive; Potency (CRL-7250 [5]): inactive; Potency (CAOV3): inactive; Potency (SKOV3): inactive

Which Potency [6] does the source give for O=C1CN=C(c2ccccc2Cl)c2cc(Br)ccc2N1 here?
The Potency was 13.5 µM (active).

And the Potency [7]?
The Potency was 13.5 µM (active).

And the Potency [1]?
The Potency was 23 µM (active).

What about the Potency [2] of the same molecule?
Its Potency is 12.9 µM (active).

What about the max response (CRL-7250 [3]) of the same molecule?
The max response was -11.2%.

And the outcome (NIH3T3)?
The outcome was “inactive”.

What about the Potency (CAOV3) of the same molecule?
The Potency was “inactive”.

What about the Potency (HeLa) of the same molecule?
The Potency was “inactive”.

Which Potency [4] does the source give for C[C@@H]1O[C@@H](O[C@H]2CC[C@@]3(C)C(CC[C@@H]4C3CC[C@]3(C)[C@@H](C5=CC(=O)OC5)CC[C@]43O)C2)[C@H](O[C@@H]2O[C@H](CO)[C@@H](O)[C@H](O)[C@H]2O)[C@H](O)[C@H]1O (stereo not given in full) here?
The Potency was 0.485 µM (active).

And the Potency [1]?
The Potency was 0.171 µM (active).

And the Potency [2]?
Its Potency is 0.483 µM (active).

What about the Potency (HEK293) of the same molecule?
Its Potency is 0.485 µM (active).

And the Potency (KB-3-1)?
Its Potency is 0.862 µM (active).

What about the Potency (CAOV3) of the same molecule?
The Potency was 1 µM (active).

And the Potency (HeLa)?
Its Potency is 1.26 µM (active).

And the Potency (SKOV3)?
Its Potency is 2.24 µM (active).

With CC[C@H](C)[C@@H]([C@@H](CC(=O)N1CCC[C@H]1[C@H](OC)[C@@H](C)C(=O)N[C@@H](Cc1ccccc1)c1nccs1)OC)N(C)C(=O)[C@@H](NC(=O)C(C)(C)N)C(C)C (H-[Aib]V[Dil][Dolaproine]-Doe) as the molecule, how does the Potency [4] read?
The Potency was 0.146 µM (active).

And the Potency [1]?
Its Potency is “inactive”.

And the Potency [2]?
Its Potency is “inactive”.

And the max response (HEK293)?
Its max response is -94.9%.

And the outcome (HACAT)?
The outcome was “inactive”.

What about the Potency (CAOV3) of the same molecule?
The Potency was “inactive”.

And the Potency (SKOV3)?
The Potency was “inactive”.

For C/C=C(\C)C(O)C(C)/C=C(C)/C=C/C/C(C)=C/Cc1nc(OC)c(OC)c(O[C@@H]2O[C@@H](C)[C@H](O)[C@@H](O)[C@H]2O)c1C (stereo not given in full), which Potency [4] is on record?
Its Potency is “inactive”.

And the Potency [1]?
Its Potency is 3.55 µM (active).

And the Potency [2]?
Its Potency is 3.99 µM (active).

What about the Potency (CRL-7250 [3]) of the same molecule?
The Potency was 0.796 µM (active).

And the outcome (HACAT)?
The outcome was “inactive [at 17.4 µM]”.

And the Potency (HeLa)?
Its Potency is “inactive”.

And the Potency (SKOV3)?
Its Potency is 3.16 µM (active).

With C[C@]12CC[C@H](O[C@@H]3O[C@H](CO)[C@@H](O)[C@H](O)[C@H]3O)CC1=CC[C@@H]1C2CC[C@]2(C)[C@@H](C3=CC(=O)OC3)CC[C@]12O (stereo not given in full) as the molecule, how does the Potency [4] read?
Its Potency is 4.85 µM (active).

And the Potency [1]?
Its Potency is 2.42 µM (active).

What about the Potency [2] of the same molecule?
Its Potency is 5.41 µM (active).

What about the Potency (CRL-7250 [3]) of the same molecule?
The Potency was 3.43 µM (active).

Which Potency [4] does the source give for C[C@]12CC[C@H](O)CC1=CC[C@@H]1C2CC[C@]2(C)[C@@H](C3=CC(=O)OC3)CC[C@]12O (stereo not given in full) here?
The Potency was 10.1 µM (active).

What about the Potency [1] of the same molecule?
Its Potency is 3.19 µM (active).

And the Potency [2]?
The Potency was 4.5 µM (active).

What about the Potency (CRL-7250 [3]) of the same molecule?
The Potency was 5.08 µM (active).

With CC[C@@H](C)[C@H]1C(=O)O[C@H](C(C)C)C(=O)N(C)[C@@H](C(C)C)C(=O)O[C@H](C(C)C)C(=O)N(C)[C@@H](C(C)C)C(=O)O[C@H](C(C)C)C(=O)N1C as the molecule, how does the Potency [4] read?
Its Potency is 4.32 µM (active).

What about the Potency [1] of the same molecule?
The Potency was 2.16 µM (active).

And the Potency [2]?
Its Potency is 1.53 µM (active).

And the Potency (CRL-7250 [3])?
The Potency was 3.85 µM (active).
